16 molecules from PubChem BioAssay (NCATS) can be followed below.

Results filed as inconclusive are left out. The source made the active and inactive calls. Calls come from the whole dose curve. Bounds are passed on as bounds.
Potency is the fitted concentration of half-maximal effect.

The test in a line: Cell Viability - HepG2 (AID 433).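 Note: potency for ATP loss meaning cytotoxicity.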 Conditions: qHTS. An excerpt:
NIH Chemical Genomics Center [NCGC]
NIH Molecular Libraries Screening Centers Network [MLSCN]
National Institutes of Environmental Health Sciences [NIEHS]
National Toxicology Program [NTP]
We have developed a 1536-well cell-based assay for quantitative high throughput screening (qHTS) against a number of cell lines to determine in vitro cytotoxicity of small molecules. This particular assay uses the HepG2 cell line which is derived from hepatocellular carcinoma.
NCGC Assay Protocol Summary:
The CellTiter-Glo luminescent cell viability assay (Promega) is a homogeneous method to measure the number of viable cells in culture. The end point readout of this assay is based on quantitation of intracellular ATP, an indicator of metabolic activity, using the luciferase reaction. Luciferase catalyzes the oxidation of beetle Luciferin to oxyluciferin and light in the presence of ATP. The luminescent signal is proportional to amount of ATP present.
Using the CellTiter-Glo luminescent cell viability assay, the amount of cellular ATP was measured in the HepG2 cell line with complete culture medium following compound treatment for 40 hours. The assay was performed in opaque white Kalypsys 1536-well plates. In the screen, tamoxifen and doxorubicin were used as positive controls. Library compounds were measured for their ability to cause acute toxicity in the cell line, as reflected by a decrease in intracellular ATP levels, in a concentration-dependent manner. Data were normalized to the controls for basal activity (DMSO only) and 100% inhibition (100 uM tamoxifen). AC50 values were determined from concentration-response data modeled with the standard Hill equation.
qHTS protocol fo CellTiter Glo HepG2 cellular assay
[Step] [Parameter] [Value] [Description]
1. Reagent; 5 uL; 1500 HepG2 cells/well
2. Time; 5 hr; 37 °C incubation
4. Controls; 23 nL; Tamoxifen 0.34 uM to 100 uM & Doxorubicin 0.02 nM to 100 uM
5. Time; 40 hr; 37 °C incubation
6. Reagent; 5 uL; CellTiter Glo reagent
7. Time; 20 min; Room Temperature
8. Detection; Luminescence; Viewlux plate reader
Keywords: cell viability, cytotoxicity, HepG2 cell line, luminescence, NTPHTS, NTPHTS_NCGC, NIEHS, EPA, DSSTox, MLSMR, MLSCN, NIH Roadmap, qHTS, NCGC
For orientation: Quantitative high-throughput screening tests each substance at several concentrations.
For `O=C(O)CCC(=O)C(=O)O`, the Potency is > 92 µM (inactive). For the molecule `CC(C)(C)NC(=O)[C@@H]1C[C@@H]2CCCC[C@@H]2CN1C[C@@H](O)[C@H](Cc1ccccc1)NC(=O)[C@H](CC(N)=O)NC(=O)c1ccc2ccccc2n1`, the Potency was 65.4 µM (active).

Turning to `IC(I)I`, the Potency is > 92 µM (inactive). Next, `CCCCC/C=C\C/C=C\CCCCCCCC(=O)O`: > 92 µM (inactive); `CCCCCCCC/C=C\CCCCCCCC(=O)O`: > 92 µM (inactive); `CC(C)=O`: > 92 µM (inactive). Consider `CCOc1ccc2c(c1)C(C)=CC(C)(C)N2`, for which the Potency is > 92 µM (inactive). Next, `Cc1ccccc1`: > 92 µM (inactive); `CC1=C(/C=C/C(C)=C/C=C/C(C)=C/CO)C(C)(C)CCC1`: > 92 µM (inactive). The value for `CC1=C2[C@@H]([C@H](C)CC[C@H]2/C=C(\C)C(=O)O)[C@H](O)C1` was > 92 µM (inactive); that for `CC(O)CO` (stereo unspecified) was > 92 µM (inactive). Next, `O=CCCCC=O`: > 92 µM (inactive); `O=S(=O)(O)O`: > 92 µM (inactive); `Nc1ccn([C@H]2CS[C@@H](CO)O2)c(=O)n1`: > 92 µM (inactive). On to `CCOC(C)=O`, for which the Potency was > 92 µM (inactive). The value for `CCCCCCCC(=O)O` was > 92 µM (inactive).
